Calls of active or inactive are those of the source.

A short description of test [1]: optical density shifts of acrAB sulA E. coli – strain DRC41, OD650, 48 h, E. coli filamentation inducer project, primary screen (AID 1152).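 Note: E. coli MC1000 strain DRC41 lacking acrAB efflux pump and sulA.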 The settings on record: higher = more signal, called active from +8 up or from −8 down.
Test [2] is described as follows: probe aLefty1 binding on compound microarray – biochemical, small-molecule microarray, 635/667 nm fluorescence, primary screen (AID 1153).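 Note: score merges spot fluorescence with signal-to-noise ratio from the scanned slide images.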 The settings on record: higher = more signal.
A short description of test [3]: plasmodial surface anion channel blockers, osmotic lysis – cell-based, P. falciparum Indochina, OD700, 1 h, primary screen (AID 1154). Conditions: P. falciparum Indochina infected RBC osmotic lysis, higher = more signal, called active from +8 up or from −8 down.
A short description of test [4]: plasmodial surface anion channel blockers, osmotic lysis – cell-based, P. falciparum Indochina, OD700, 2 h, primary screen (AID 1155).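 Note: lysis reports solute entry through the parasite surface anion channel PSAC.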 Conditions: P. falciparum Indochina infected erythrocytes, higher = more signal, called active from +8 up or from −8 down.
Test [5] in a line: changes in parasitized red cell lysis, either direction – P. falciparum Indochina, OD700, 3 h, PSAC antagonist project, primary screen (AID 1156). The settings on record: P. falciparum-infected erythrocytes, osmotic lysis, higher = more signal, called active from +8 up or from −8 down.
Test [6] can be described thus: plasmodial surface anion channel blockers, osmotic lysis – cell-based, P. falciparum Indochina, OD700, 18 h, primary screen (AID 1157). The settings on record: P. falciparum Indochina infected erythrocytes, osmotic lysis OD700, 18 h; higher = more signal, called active from +8 up or from −8 down.
Test [7] is described as follows: S6 kinase pathway phospho-S6 level changes – cell-based, A549, cytoblot, luminescence, serum-stimulated, primary screen (AID 1158).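 Note: serum-stimulated A549 lung adenocarcinoma cells; signal is phosphorylated S6 detected by cytoblot immunostaining with HRP secondary.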 The settings on record: 5 h, higher = more signal.
The target of test [8] is NADPH oxidase 2 (Homo sapiens) (UniProt P04839). The test is described as follows: compounds shifting NOX2 Amplex Red fluorescence – cell-based, HEK293-NOX2, PMA-stimulated, NOX inhibitor project, primary screen (AID 1159). Note: test concentration not given here. The settings on record: 45 min, higher = more signal, called active from +8 up or from −8 down.
For test [9], the target named is NADPH oxidase 4 (Homo sapiens) (UniProt Q9NPH5). Put plainly: compounds shifting NOX4 Amplex Red fluorescence – cell-based, HEK293-NOX4, tetracycline-induced, NOX inhibitor project, primary screen (AID 1160). The settings on record: HEK293-NOX4, Amplex Red H2O2 fluorescence, 45 min; higher = more signal, called active from +8 up or from −8 down.
The target in test [10] is NADPH oxidase 5 (Homo sapiens) (UniProt Q96PH1). The test is described as follows: compounds shifting NOX5 Amplex Red fluorescence – cell-based, HEK293-NOX5, NOX inhibitor project, primary screen (AID 1161). The settings on record: HEK293-NOX5, ionomycin, 45 min, higher = more signal.
Sequence of NADPH oxidase 5 (Homo sapiens) (Q96PH1 whole entry, looked up): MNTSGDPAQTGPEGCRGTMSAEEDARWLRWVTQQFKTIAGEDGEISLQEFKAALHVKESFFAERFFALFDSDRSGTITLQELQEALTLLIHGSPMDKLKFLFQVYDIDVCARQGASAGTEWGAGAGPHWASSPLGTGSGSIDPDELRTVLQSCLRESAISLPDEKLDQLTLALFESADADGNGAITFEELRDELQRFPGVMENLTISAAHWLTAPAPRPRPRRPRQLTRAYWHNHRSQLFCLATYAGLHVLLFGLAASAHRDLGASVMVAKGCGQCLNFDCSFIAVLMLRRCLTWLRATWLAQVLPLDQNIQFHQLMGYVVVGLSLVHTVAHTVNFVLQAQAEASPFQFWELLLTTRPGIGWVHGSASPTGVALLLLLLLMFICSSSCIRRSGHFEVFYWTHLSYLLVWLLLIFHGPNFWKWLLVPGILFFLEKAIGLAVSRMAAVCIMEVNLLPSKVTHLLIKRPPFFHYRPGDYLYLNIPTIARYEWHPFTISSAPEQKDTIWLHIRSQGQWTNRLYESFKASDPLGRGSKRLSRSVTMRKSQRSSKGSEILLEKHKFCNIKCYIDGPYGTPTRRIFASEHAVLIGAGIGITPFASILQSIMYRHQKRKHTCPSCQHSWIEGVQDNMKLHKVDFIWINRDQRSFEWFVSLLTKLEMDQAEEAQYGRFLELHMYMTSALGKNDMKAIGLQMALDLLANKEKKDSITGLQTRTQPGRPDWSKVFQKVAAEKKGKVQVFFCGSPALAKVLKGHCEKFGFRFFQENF

Sequence of NADPH oxidase 4 (Homo sapiens) (Q9NPH5 whole entry, looked up): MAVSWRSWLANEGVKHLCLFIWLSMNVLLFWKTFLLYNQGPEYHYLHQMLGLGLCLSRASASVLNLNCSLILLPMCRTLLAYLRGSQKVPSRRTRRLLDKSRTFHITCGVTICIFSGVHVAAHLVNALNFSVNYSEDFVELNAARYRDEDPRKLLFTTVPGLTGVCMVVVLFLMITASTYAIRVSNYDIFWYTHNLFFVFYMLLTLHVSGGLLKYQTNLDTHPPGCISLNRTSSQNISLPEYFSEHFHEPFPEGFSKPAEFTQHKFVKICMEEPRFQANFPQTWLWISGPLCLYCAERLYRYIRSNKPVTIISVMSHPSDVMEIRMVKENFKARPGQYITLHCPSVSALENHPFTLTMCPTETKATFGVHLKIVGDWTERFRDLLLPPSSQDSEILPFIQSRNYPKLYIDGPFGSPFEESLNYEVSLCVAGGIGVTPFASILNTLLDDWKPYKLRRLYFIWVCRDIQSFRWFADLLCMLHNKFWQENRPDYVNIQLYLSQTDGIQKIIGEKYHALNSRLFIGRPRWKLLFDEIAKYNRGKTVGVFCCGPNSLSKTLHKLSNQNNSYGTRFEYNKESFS
Sequence of NADPH oxidase 2 (Homo sapiens) (P04839 whole entry, looked up): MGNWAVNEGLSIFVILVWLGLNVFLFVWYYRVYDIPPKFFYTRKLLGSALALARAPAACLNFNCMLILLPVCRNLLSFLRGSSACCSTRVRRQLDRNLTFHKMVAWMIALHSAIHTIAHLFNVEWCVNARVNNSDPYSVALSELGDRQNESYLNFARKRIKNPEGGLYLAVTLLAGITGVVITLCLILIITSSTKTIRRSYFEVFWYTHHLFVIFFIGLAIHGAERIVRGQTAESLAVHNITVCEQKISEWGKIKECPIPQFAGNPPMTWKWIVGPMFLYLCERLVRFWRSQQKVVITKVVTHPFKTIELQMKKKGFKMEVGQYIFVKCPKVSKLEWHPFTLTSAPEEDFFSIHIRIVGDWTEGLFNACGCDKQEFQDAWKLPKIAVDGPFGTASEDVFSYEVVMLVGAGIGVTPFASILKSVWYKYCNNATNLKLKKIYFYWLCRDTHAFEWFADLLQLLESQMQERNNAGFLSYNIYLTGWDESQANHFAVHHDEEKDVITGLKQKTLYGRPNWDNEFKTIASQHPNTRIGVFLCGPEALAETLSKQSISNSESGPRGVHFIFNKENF

Turning to `COC(=O)[C@@]1(Cc2ccc(OC)cc2)[C@H]2c3cc(C(=O)N(C)C)n(Cc4cccc5ccccc45)c3C[C@H]2CN1C(=O)c1ccccc1`, the z-score in test [1] was -1.27 (inactive); in test [3], 2.33 (inactive); in test [4], -0.206 (inactive); in [5], 1.19 (inactive); in test [6], -1.39 (inactive); in test [7] it was 2.11. The z-score in test [8] was -3.14 (inactive); in [9] it was -1.83 (inactive); in [10], -4.62. In [2], the composite z-score was 0.468.

Consider `COCCOC(=O)N1C(=O)[C@@]2(c3cc(C#CCCO)ccc31)[C@H](c1ccc(OCCO)cc1)N1[C@H](c3ccccc3)[C@H](c3ccccc3)OC(=O)[C@H]1[C@@H]2C(=O)N1CCN(c2ncccn2)CC1`, for which the z-score was -0.304 (inactive) in test [1]; 5.15 (inactive) in test [3]; 1.58 (inactive) in test [4]; -0.325 (inactive) in test [5]; 0.411 (inactive) in test [6]; -0.113 in [7]. The z-score in [8] was 1.89 (inactive); in test [9], 0.925 (inactive); in test [10], 1.32. This compound came in with a composite z-score in test [2] of 0.372.

For the compound `COCCOC(=O)N1C(=O)[C@@]2(c3cc(C#Cc4ccc(OC)cc4)ccc31)[C@H](c1ccc(O)cc1)N1[C@H](c3ccccc3)[C@H](c3ccccc3)OC(=O)[C@H]1[C@@H]2C(=O)NC[C@H](O)c1ccccc1`, the z-score is 0.72 (inactive) in test [1]; 3.44 (inactive) in test [3]; 0.973 (inactive) in test [4]; 0.38 (inactive) in test [5]; 0.532 (inactive) in [6]; 0.264 in [7]. Also, the z-score was 1.07 (inactive) in test [8], -1.05 (inactive) in [9] and 1.1 in [10]. In test [2], this compound had a composite z-score of 0.176.

Consider `COCC(=C=CC[C@H](O)c1ccccc1OCCO)C[C@H](O)c1cc(Cl)cc(Cl)c1O`, for which the z-score in [1] is -0.381 (inactive); in test [3] it was 7.9 (inactive); in test [4], 8.65 (active); in test [5] it was -9.18 (active); in test [6], 3.52 (inactive); in [7] it was -0.539. Moreover, the z-score in [8] was -5.19 (inactive); in [9] it was -2.45 (inactive); in test [10] it was -3.1. This compound showed a composite z-score in test [2] of 0.233.

As to `COC(=O)[C@@]1(Cc2ccc(OC)cc2)[C@H]2c3cc(C(=O)N4CCCC4)n(Cc4ccsc4Br)c3C[C@H]2CN1C(=O)c1ccccc1`, the z-score in test [1] is -0.68 (inactive); in test [3], 0.538 (inactive); in test [4], -0.155 (inactive); in test [5], 0.0114 (inactive); in test [6], 0.469 (inactive); in test [7], 0.0613. Also, the z-score is 0.289 (inactive) in test [8], -0.137 (inactive) in [9] and -1.24 in test [10]. The composite z-score in test [2] was determined as 0.0429.

Consider `CCOC(=O)C[C@H]1[C@H](OC(=O)c2cc3ccccc3oc2=O)[C@@H](NC(=O)C2CCCCC2)c2cc(OCCCO)ccc2N1C(=O)c1ccccc1`, for which the z-score in test [1] was 1.67 (inactive); in [3], 0.388 (inactive); in test [4], -0.269 (inactive); in test [5], 0.342 (inactive); in test [6] it was -1.4 (inactive); in test [7] it was 1.18. In addition, the z-score in test [8] is -0.341 (inactive); in test [9], 0.609 (inactive); in test [10], 0.305. Also, in test [2], the composite z-score was -0.147.

Regarding `C=CCNC(=O)[C@H]1[C@@H]2C(=O)O[C@@H](c3ccccc3)[C@@H](c3ccccc3)N2[C@@H](c2ccccc2OCCO)[C@]12C(=O)Nc1ccc(C#CC3=CCCCC3)cc12`, the z-score in [1] was 0.748 (inactive); in test [3], 3.01 (inactive); in [4], 2.25 (inactive); in [5], 0.407 (inactive); in test [6], 1.71 (inactive); in test [7], 0.142. Moreover, the z-score in test [8] is 1.38 (inactive); in [9], 0.676 (inactive); in test [10], 1.75. Moreover, the composite z-score in test [2] was 0.0919.

Turning to `O=C1OCC=C[C@H]2OC34C=CCN(c5ccc6ccccc6c5)C(=O)[C@H]3N(CCCCCCO)C(=O)[C@@H]4[C@@H]12` (stereo not given in full), the z-score is -0.0903 (inactive) in test [1]; 3.18 (inactive) in [3]; 0.0422 (inactive) in [4]; 0.966 (inactive) in [5]; 0.525 (inactive) in test [6]; -0.482 in test [7]. The z-score in test [8] is 1.36 (inactive); in test [9], 0.0322 (inactive); in [10], 2.12. The compound further registered a composite z-score in test [2] of 0.0839.

Turning to `C[C@]1(C(=O)NC2CC2)c2ccccc2C(=O)N(Cc2cc(C(F)(F)F)cc(C(F)(F)F)c2)[C@H]1c1ccc(CO)cc1`, the z-score is 1.4 (inactive) in test [1]; 7.52 (inactive) in test [3]; 1.18 (inactive) in test [4]; 1.26 (inactive) in test [5]; 0.599 (inactive) in [6]; 0.049 in test [7]. The z-score was -1.25 (inactive) in [8], 0.222 (inactive) in test [9] and 1.06 in test [10]. The composite z-score in [2] stood at 0.0278.

In the case of `C=C(COC)/C(=C/C[C@@H](OC(C)=O)c1ccc(CO)o1)c1cnc2ccccc2c1`, the z-score is 0.876 (inactive) in test [1]; 4.44 (inactive) in test [3]; 0.759 (inactive) in [4]; 1.56 (inactive) in [5]; 0.307 (inactive) in test [6]; 0.0933 in test [7]. In addition, the z-score was 0.299 (inactive) in [8], -2.98 (inactive) in test [9] and -1.25 in test [10]. For the same compound, the composite z-score in [2] came to 0.233.

Source of the values: PubChem BioAssay.
